# The source made the active and inactive calls. Unless noted, no rule for the calls is given here.
# Tests used:
# [1] = system: Wnt5a (protein binding on small-molecule microarray); test: Wnt5a binders on small-molecule microarray, primary screen, biophysical, 635/667 nm fluorescence (AID 1142); details: 635 nm fluorescence, higher = more signal;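 also: fluorescence read at 667 nm with signal to noise per printed feature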
# [2] = cell viability in Huh7 cells, primary screen, cytotoxicity control for HCV replication inhibitor project, CellTiter-Glo luminescence, basal, 48 h (AID 1143); details: Huh7 HCV replicon, higher = more signal, called active from +8 up or from −8 down;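 also: Huh7 hepatoma cells carrying a hepatitis C replication reporter with no stimulus; test concentration not given here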
# [3] = P. aeruginosa biofilm formation inhibitors, primary screen, PAO1 strain, BacTiter-Glo luminescence, LB-PBS (AID 1144); details: 12 h, higher = more signal
# [4] = CREB reporter modulators without forskolin, primary screen, cell-based, PC12, CRE-LacZ reporter, unstimulated (AID 1145); details: no forskolin, luminescence, 4.5 h, higher = more signal, called active from +8 up or from −8 down
# [5] = CREB reporter modulators under forskolin, primary screen, cell-based, PC12, CRE-LacZ reporter, forskolin-stimulated (AID 1146); details: luminescence, 4.5 h, higher = more signal, called active from +8 up or from −8 down;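 also: PC12 cells with 6xCRE LacZ reporter stimulated by forskolin 10 µM; beta-galactosidase reporter signal reflecting CREB driven transcription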
# [6] = target: Streptavidin (Streptomyces avidinii) (UniProt P22629); test: streptavidin binders on small-molecule microarray, primary screen, artefact control for SMM compound annotation, biophysical, 635/667 nm fluorescence (AID 1147); details: streptavidin binding, higher = more signal;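 also: signal reflects streptavidin binding to arrayed compounds as a control protein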
# [7] = small-molecule binders of probe aInhba, primary screen, biochemical, small-molecule microarray, 635/667 nm fluorescence (AID 1148); details: higher = more signal;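 also: score merges 667nm spot fluorescence with signal-to-noise for antibody binding to printed compounds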
# [8] = target: Torsin-1A (Homo sapiens) (UniProt O14656); test: torsin A binders from cell lysate, primary screen, small-molecule microarray, wild-type, 635/667 nm (AID 1149); details: COS7 hTOR1A-WT lysate, 635 nm fluorescence, higher = more signal
# [9] = target: Torsin-1A (Homo sapiens) (UniProt O14656); test: small-molecule binders of mutant TOR1A in lysate, primary screen, cell lysate, small-molecule microarray, COS7 lysate, 635/667 nm fluorescence (AID 1150); details: COS7 hTOR1A mutant lysate, 635 nm fluorescence, higher = more signal;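 also: score pools 667 nm emission and signal to noise measuring lysate protein binding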
# [10] = system: Sonic hedgehog protein (Shh); test: small-molecule binders of Shh protein, primary screen, biochemical, small-molecule microarray, 635/667 nm fluorescence (AID 1151); details: small-molecule microarray binding, 635 nm fluorescence; higher = more signal;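 also: Shh protein binding to compounds spotted on small-molecule microarray slides; score combines spot fluorescence intensity with signal-to-noise across triplicate slides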
# [11] = E. coli DRC41 culture turbidity changes, primary screen, E. coli filamentation inducer project, strain DRC41, OD650, 48 h (AID 1152);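 also: E. coli MC1000 strain DRC41 lacking acrAB efflux pump and sulA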; details: E. coli DRC41 (acrAB sulA), higher = more signal, called active from +8 up or from −8 down
# [12] = small-molecule binders of probe aLefty1, primary screen, biochemical, small-molecule microarray, 635/667 nm fluorescence (AID 1153); details: higher = more signal;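 also: score merges spot fluorescence with signal-to-noise ratio from the scanned slide images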
# [13] = PSAC antagonists in infected red cells, primary screen, cell-based, P. falciparum Indochina, OD700, 1 h (AID 1154); details: P. falciparum Indochina infected RBC osmotic lysis, higher = more signal, called active from +8 up or from −8 down
# [14] = PSAC antagonists in infected red cells, primary screen, cell-based, P. falciparum Indochina, OD700, 2 h (AID 1155);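 also: lysis reports solute entry through the parasite surface anion channel PSAC; channel blockers reduce lysis of infected cells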; details: P. falciparum Indochina infected erythrocytes, osmotic lysis OD700; higher = more signal, called active from +8 up or from −8 down
# [15] = osmotic lysis modulators in infected erythrocytes, primary screen, PSAC antagonist project, cell-based, P. falciparum Indochina, OD700, 3 h (AID 1156); details: higher = more signal, called active from +8 up or from −8 down
# [16] = PSAC antagonists in infected red cells, primary screen, cell-based, P. falciparum Indochina, OD700, 18 h (AID 1157); details: P. falciparum Indochina infected erythrocytes, osmotic lysis OD700, 18 h; higher = more signal, called active from +8 up or from −8 down
# [17] = modulators of S6 phosphorylation in cells, primary screen, cell-based, A549, cytoblot, luminescence, serum-stimulated (AID 1158); details: A549 phospho-S6 cytoblot, 5 h, higher = more signal;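 also: serum-stimulated A549 lung adenocarcinoma cells; signal is phosphorylated S6 detected by cytoblot immunostaining with HRP secondary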
# [18] = target: NADPH oxidase 2 (Homo sapiens) (UniProt P04839); test: NOX2-dependent H2O2 signal modulators, primary screen, NOX inhibitor project, cell-based, HEK293-NOX2, PMA-stimulated, Amplex Red fluorescence (AID 1159); details: 45 min, higher = more signal, called active from +8 up or from −8 down; also: test concentration not given here
# [19] = target: NADPH oxidase 4 (Homo sapiens) (UniProt Q9NPH5); test: NOX4-dependent H2O2 signal modulators, primary screen, NOX inhibitor project, cell-based, HEK293-NOX4, tetracycline-induced, Amplex Red fluorescence (AID 1160); details: 45 min, higher = more signal, called active from +8 up or from −8 down
# [20] = target: NADPH oxidase 5 (Homo sapiens) (UniProt Q96PH1); test: NOX5-dependent H2O2 signal modulators, primary screen, NOX inhibitor project, cell-based, HEK293-NOX5, Amplex Red fluorescence (AID 1161); details: HEK293-NOX5, ionomycin, 45 min, higher = more signal
# NADPH oxidase 5 (Homo sapiens), sequence (Q96PH1 whole entry, looked up): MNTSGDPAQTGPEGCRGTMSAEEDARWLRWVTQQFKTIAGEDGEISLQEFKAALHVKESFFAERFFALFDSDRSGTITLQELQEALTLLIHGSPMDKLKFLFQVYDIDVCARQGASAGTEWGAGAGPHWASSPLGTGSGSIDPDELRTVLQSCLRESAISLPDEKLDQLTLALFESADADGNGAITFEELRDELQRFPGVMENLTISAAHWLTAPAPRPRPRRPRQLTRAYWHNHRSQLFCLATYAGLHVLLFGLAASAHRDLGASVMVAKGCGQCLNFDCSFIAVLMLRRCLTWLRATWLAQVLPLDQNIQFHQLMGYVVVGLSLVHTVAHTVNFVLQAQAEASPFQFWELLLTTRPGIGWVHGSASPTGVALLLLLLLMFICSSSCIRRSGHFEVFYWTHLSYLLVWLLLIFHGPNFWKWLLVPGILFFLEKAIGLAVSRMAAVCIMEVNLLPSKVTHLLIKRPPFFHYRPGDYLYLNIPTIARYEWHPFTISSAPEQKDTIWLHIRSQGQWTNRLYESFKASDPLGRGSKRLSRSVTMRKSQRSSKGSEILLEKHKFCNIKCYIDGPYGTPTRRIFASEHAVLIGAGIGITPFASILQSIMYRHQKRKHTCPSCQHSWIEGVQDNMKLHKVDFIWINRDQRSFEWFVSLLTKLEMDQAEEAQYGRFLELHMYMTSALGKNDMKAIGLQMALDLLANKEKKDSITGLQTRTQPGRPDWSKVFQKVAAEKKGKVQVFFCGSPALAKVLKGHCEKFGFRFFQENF
# Streptavidin (Streptomyces avidinii), sequence (P22629 whole entry, looked up): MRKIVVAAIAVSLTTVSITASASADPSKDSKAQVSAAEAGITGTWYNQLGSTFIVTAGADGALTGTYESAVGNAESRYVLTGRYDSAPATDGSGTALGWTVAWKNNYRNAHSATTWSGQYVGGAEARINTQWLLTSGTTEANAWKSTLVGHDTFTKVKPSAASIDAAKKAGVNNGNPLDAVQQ
# NADPH oxidase 2 (Homo sapiens), sequence (P04839 whole entry, looked up): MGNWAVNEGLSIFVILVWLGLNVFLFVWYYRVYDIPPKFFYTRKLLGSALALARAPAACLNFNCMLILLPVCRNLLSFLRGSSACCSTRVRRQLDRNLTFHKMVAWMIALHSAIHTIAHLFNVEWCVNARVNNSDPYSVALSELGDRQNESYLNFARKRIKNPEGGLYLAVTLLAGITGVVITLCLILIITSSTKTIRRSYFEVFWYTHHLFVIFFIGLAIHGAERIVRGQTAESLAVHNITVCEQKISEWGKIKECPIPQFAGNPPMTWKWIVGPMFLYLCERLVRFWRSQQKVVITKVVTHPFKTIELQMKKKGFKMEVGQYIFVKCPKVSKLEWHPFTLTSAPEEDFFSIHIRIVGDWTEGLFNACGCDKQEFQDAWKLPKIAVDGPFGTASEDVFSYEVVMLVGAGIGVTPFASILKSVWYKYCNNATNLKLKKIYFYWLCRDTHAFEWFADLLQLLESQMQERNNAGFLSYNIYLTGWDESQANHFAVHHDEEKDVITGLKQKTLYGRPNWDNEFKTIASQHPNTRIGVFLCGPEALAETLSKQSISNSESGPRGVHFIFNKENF
# Torsin-1A (Homo sapiens), sequence (O14656 whole entry, looked up): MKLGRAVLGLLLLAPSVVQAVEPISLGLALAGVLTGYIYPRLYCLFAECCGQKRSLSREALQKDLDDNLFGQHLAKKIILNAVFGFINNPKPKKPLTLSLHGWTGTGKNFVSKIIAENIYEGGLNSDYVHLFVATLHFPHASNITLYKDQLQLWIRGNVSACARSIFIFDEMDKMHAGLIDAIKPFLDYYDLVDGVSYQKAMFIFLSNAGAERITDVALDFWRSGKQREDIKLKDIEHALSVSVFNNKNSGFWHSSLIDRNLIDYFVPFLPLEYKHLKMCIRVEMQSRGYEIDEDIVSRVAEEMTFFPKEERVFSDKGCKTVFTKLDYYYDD
# NADPH oxidase 4 (Homo sapiens), sequence (Q9NPH5 whole entry, looked up): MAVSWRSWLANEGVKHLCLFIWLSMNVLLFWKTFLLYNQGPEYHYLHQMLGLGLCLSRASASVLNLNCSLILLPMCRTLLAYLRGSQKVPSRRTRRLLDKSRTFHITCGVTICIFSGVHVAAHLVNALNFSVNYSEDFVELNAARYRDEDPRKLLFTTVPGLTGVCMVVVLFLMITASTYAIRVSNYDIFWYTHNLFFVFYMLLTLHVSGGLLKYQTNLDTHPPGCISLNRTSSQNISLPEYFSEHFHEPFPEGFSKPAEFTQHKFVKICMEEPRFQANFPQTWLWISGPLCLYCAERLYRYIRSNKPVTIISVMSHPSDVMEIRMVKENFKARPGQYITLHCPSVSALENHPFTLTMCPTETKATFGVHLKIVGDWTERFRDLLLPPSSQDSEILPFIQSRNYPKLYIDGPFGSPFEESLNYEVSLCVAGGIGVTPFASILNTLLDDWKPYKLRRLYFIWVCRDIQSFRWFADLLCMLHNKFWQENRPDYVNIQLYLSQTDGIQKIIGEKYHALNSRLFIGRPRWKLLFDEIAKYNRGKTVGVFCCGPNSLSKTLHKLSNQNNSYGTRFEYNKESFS
structure (smiles),measurement,setting,value
CCCC=C(CCC)[C@@H](NC(=O)c1ccc(C(F)(F)F)cc1)c1ccc(C(F)(F)F)cc1,composite z-score,[1],0.63
same,z-score,[2],-2.78 (inactive)
same,z-score,[3],0.429 (inactive)
same,z-score,[4],0.779 (inactive)
same,z-score,[5],0.34 (inactive)
same,composite z-score,[6],0.48
same,composite z-score,[7],0.207
same,composite z-score,[8],0.342
same,composite z-score,[9],0.587
same,composite z-score,[10],-0.605
same,z-score,[11],-1.35 (inactive)
same,composite z-score,[12],0.792
same,z-score,[13],1.23 (inactive)
same,z-score,[14],0.588 (inactive)
same,z-score,[15],-0.957 (inactive)
same,z-score,[16],1.25 (inactive)
same,z-score,[17],-0.523
same,z-score,[18],-0.0499 (inactive)
same,z-score,[19],-0.414 (inactive)
same,z-score,[20],2.97
COc1ccc([Si](C)(C)[C@@H]2[C@@H](CC(=O)N(CCO)Cc3ccccc3)O[C@]3(C(=O)N(Cc4ccc(N5C(=O)c6cccc7cccc5c67)cc4)c4ccccc43)[C@H]2C)cc1,composite z-score,[1],0.0547
same,z-score,[2],-4.28 (inactive)
same,z-score,[3],-0.298 (inactive)
same,z-score,[4],0.12 (inactive)
same,z-score,[5],-0.204 (inactive)
same,composite z-score,[6],0.22
same,composite z-score,[7],-0.0112
same,composite z-score,[8],0.37
same,composite z-score,[9],0.0705
same,composite z-score,[10],1.8
same,z-score,[11],-0.414 (inactive)
same,composite z-score,[12],0.004
same,z-score,[13],7.3 (inactive)
same,z-score,[14],2.33 (inactive)
same,z-score,[15],0.296 (inactive)
same,z-score,[16],1.14 (inactive)
same,z-score,[17],0.487
same,z-score,[18],1.28 (inactive)
same,z-score,[19],-0.496 (inactive)
same,z-score,[20],2.72
C=CC[C@@]12N=C(c3ccc(OCCCO)cc3)O[C@@H]1c1ccccc1N(CCC)C2=O,composite z-score,[1],0.318
same,z-score,[2],-4.06 (inactive)
same,z-score,[3],-1.29 (inactive)
same,z-score,[4],0.69 (inactive)
same,z-score,[5],-0.707 (inactive)
same,composite z-score,[6],-0.0328
same,composite z-score,[7],-0.0185
same,composite z-score,[8],-0.1
same,composite z-score,[9],0.204
same,composite z-score,[10],1.84
same,z-score,[11],1.39 (inactive)
same,composite z-score,[12],0.568
same,z-score,[13],35.3 (active)
same,z-score,[14],36.6 (active)
same,z-score,[15],1.75 (inactive)
same,z-score,[16],6.24 (inactive)
same,z-score,[17],0.697
same,z-score,[18],-3.4 (inactive)
same,z-score,[19],-0.215 (inactive)
same,z-score,[20],-1.75
C=C(/C(=C/C[C@@H](OC(C)=O)c1cccc(OCCO)c1)c1cnc2ccccc2c1)C(C)C,composite z-score,[1],1
same,z-score,[2],-1.69 (inactive)
same,z-score,[3],-1.04 (inactive)
same,z-score,[4],0.769 (inactive)
same,z-score,[5],1.32 (inactive)
same,composite z-score,[6],0.208
same,composite z-score,[7],0.0013
same,composite z-score,[8],1.83
same,composite z-score,[9],1.29
same,composite z-score,[10],2.05
same,z-score,[11],0.509 (inactive)
same,composite z-score,[12],0.0582
same,z-score,[13],12.5 (active)
same,z-score,[14],2.52 (inactive)
same,z-score,[15],1.24 (inactive)
same,z-score,[16],0.895 (inactive)
same,z-score,[17],0.328
same,z-score,[18],-1.71 (inactive)
same,z-score,[19],-0.885 (inactive)
same,z-score,[20],-1.73
COC(=O)[C@@]1(Cc2ccccc2)[C@H]2c3cc(C(=O)N(C)C)n(CCSC(=N)N)c3C[C@H]2CN1C(=O)c1ccccc1,composite z-score,[1],-0.042
same,z-score,[2],0.0619 (inactive)
same,z-score,[3],-0.367 (inactive)
same,z-score,[4],0.583 (inactive)
same,z-score,[5],0.53 (inactive)
same,composite z-score,[6],-0.405
same,composite z-score,[7],0.0444
same,composite z-score,[8],-0.524
same,composite z-score,[9],-0.209
same,composite z-score,[10],-0.564
same,z-score,[11],-0.817 (inactive)
same,composite z-score,[12],0.138
same,z-score,[13],0.929 (inactive)
same,z-score,[14],0.542 (inactive)
same,z-score,[15],0.746 (inactive)
same,z-score,[16],0.494 (inactive)
same,z-score,[17],-0.0307
same,z-score,[18],0.251 (inactive)
same,z-score,[19],-0.357 (inactive)
same,z-score,[20],-1.01
CN1C(=O)C2C(C1=O)C1C=C(c3ccc(CO)cc3)C2C(C2CC2)N1C (stereo not given),composite z-score,[1],-0.283
same,z-score,[2],-0.131 (inactive)
same,z-score,[3],0.178 (inactive)
same,z-score,[4],-0.219 (inactive)
same,z-score,[5],0.173 (inactive)
same,composite z-score,[6],-0.095
same,composite z-score,[7],-0.128
same,composite z-score,[8],0.508
same,composite z-score,[9],0.286
same,composite z-score,[10],-0.605
same,z-score,[11],0.235 (inactive)
same,composite z-score,[12],-0.177
same,z-score,[13],0.773 (inactive)
same,z-score,[14],0.892 (inactive)
same,z-score,[15],0.472 (inactive)
same,z-score,[16],0.184 (inactive)
same,z-score,[17],0.691
same,z-score,[18],-1.19 (inactive)
same,z-score,[19],-0.394 (inactive)
same,z-score,[20],0.163
CC(C)=CCCC(C)=CC(O)C1C=CC2C(=O)NC(=O)C2N1Nc1ccccn1 (stereo not given),composite z-score,[1],0.827
same,z-score,[2],-0.614 (inactive)
same,z-score,[3],-0.564 (inactive)
same,z-score,[4],-0.333 (inactive)
same,z-score,[5],-0.0179 (inactive)
same,composite z-score,[6],0.968
same,composite z-score,[7],-0.154
same,composite z-score,[8],1.61
same,composite z-score,[9],1.53
same,composite z-score,[10],2.08
same,z-score,[11],-0.255 (inactive)
same,composite z-score,[12],-0.864
same,z-score,[13],0.494 (inactive)
same,z-score,[14],-0.531 (inactive)
same,z-score,[15],-0.725 (inactive)
same,z-score,[16],-1.94 (inactive)
same,z-score,[17],0.585
same,z-score,[18],-0.637 (inactive)
same,z-score,[19],-1.61 (inactive)
same,z-score,[20],-0.467
CC(C)NC(=O)[C@@]1(c2ccc([N+](=O)[O-])cc2)CC(=O)N(CC23CC4CC(CC(C4)C2)C3)[C@@H]1c1ccc(CO)cc1,composite z-score,[1],0.821
same,z-score,[2],-4.42 (inactive)
same,z-score,[3],-0.336 (inactive)
same,z-score,[4],0.362 (inactive)
same,z-score,[5],0.795 (inactive)
same,composite z-score,[6],0.771
same,composite z-score,[7],1.19
same,composite z-score,[8],1.17
same,composite z-score,[9],1.36
same,composite z-score,[10],1.95
same,z-score,[11],-0.323 (inactive)
same,composite z-score,[12],1.56
same,z-score,[13],2.3 (inactive)
same,z-score,[14],0.814 (inactive)
same,z-score,[15],1.86 (inactive)
same,z-score,[16],0.204 (inactive)
same,z-score,[17],-0.248
same,z-score,[18],-0.108 (inactive)
same,z-score,[19],-1.02 (inactive)
same,z-score,[20],-0.0647
O=C1O[C@@H](c2ccccc2)[C@@H](c2ccccc2)N2[C@@H](c3ccc(OCCO)cc3)[C@]3(C(=O)Nc4ccc(C#CC5(O)CCCCCC5)cc43)[C@@H](C(=O)O)[C@H]12,composite z-score,[1],0.213
same,z-score,[2],-0.72 (inactive)
same,z-score,[3],-0.448 (inactive)
same,z-score,[4],-0.0246 (inactive)
same,z-score,[5],0.371 (inactive)
same,composite z-score,[6],0.351
same,composite z-score,[7],-0.0695
same,composite z-score,[8],0.562
same,composite z-score,[9],0.695
same,composite z-score,[10],0.633
same,z-score,[11],1.87 (inactive)
same,composite z-score,[12],-0.0862
same,z-score,[13],-1.17 (inactive)
same,z-score,[14],-0.927 (inactive)
same,z-score,[15],-8.35 (active)
same,z-score,[16],-0.76 (inactive)
same,z-score,[17],0.169
same,z-score,[18],2.21 (inactive)
same,z-score,[19],-0.56 (inactive)
same,z-score,[20],0.314

# From PubChem BioAssay
